# In the supplement of paper PMC10981050:
# Several values for one entry are separate records, joined by “and”; a condition that tells them apart may be missing. Equal entries are not always repeated. Structures can show the parent of a compound that is named as a salt.
# Key:
# Experiment in all cases: cell viability relative to vehicle control; higher = less cytotoxic
# Conditions in all cases: 10 µM
# [1] = tested on: K562
# How it was run: (§1)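 Mutant clones made by CRISPR editing and their isogenic wild-type counterparts, from four leukaemia lines, were exposed to a single 10 µM dose of each library compound for 48 h. The supernatant was then removed and CellTiter-Glo luminescence was read. Viability was reported as percent of the on-plate vehicle control.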
# [2] = tested on: MARIMO
# How it was run: as §1
# [3] = tested on: MOLM14
# How it was run: as §1
# [4] = tested on: OCI-AML2
# How it was run: as §1
SMILES,cell viability ([1]; SRSF2 genotype: SRSF2 P95H/wt),cell viability ([1]; SRSF2 genotype: SRSF2 wt/wt) [%],cell viability ([2]; SRSF2 genotype: SRSF2 P95H/wt) [%],cell viability ([2]; SRSF2 genotype: SRSF2 wt/wt) [%],cell viability ([3]; SRSF2 genotype: SRSF2 P95H/wt) [%],cell viability ([3]; SRSF2 genotype: SRSF2 wt/wt) [%],cell viability ([4]; SRSF2 genotype: P95H/wt) [%],cell viability ([4]; SRSF2 genotype: wt/wt) [%]
O=C(Nc1ccc(Br)cc1)c1c(O)cccc1O [Resorantel],17.7% and 15.3%,19.6,38.7,39.3,17.5,11.8,4.86,14.2
Cc1cnc(-c2ccccc2C(C)C)nc1NCc1ccc(-n2ccnn2)cc1,76.7% and 83.9%,74.5,91.1,89.7,94,88.5,93.2,90.2
CN[C@H]1CN(c2ccc3c(=O)c(C(=O)O)cn(-c4nccs4)c3n2)C[C@@H]1OC [Voreloxin (SNS-595) hydrochloride],74% and 88.4%,79.8,20.8,36,21.3,7.31,15.6,19.9
CCCCS(=O)(=O)N[C@@H](Cc1ccc(OCCCCC2CCNCC2)cc1)C(=O)O [Tirofiban Hydrochloride],94.8% and 103%,96,89.6,104,101,99.6,100,107
CC1CNc2c(cccc2S(=O)(=O)N[C@@H](CCCNC(=N)N)C(=O)N2CC[C@@H](C)C[C@@H]2C(=O)O)C1 (some centres undefined) [Argatroban],107% and 105%,94,100,108,103,101,91.7,107
CN[C@@H]1[C@H](O)[C@H](NC)[C@H]2O[C@@]3(O)C(=O)C[C@@H](C)O[C@H]3O[C@@H]2[C@H]1O [Spectinomycin 2HCl],101% and 102%,93.5,103,102,104,99,106,94.4
COc1ccc(-c2oc3c(CC=C(C)C)c(O)cc(O)c3c(=O)c2O[C@@H]2O[C@@H](C)[C@H](O)[C@@H](O)[C@H]2O)cc1 [Baohuoside I],101% and 98.2%,90.4,94.6,107,87.8,88.5,101,107
CNC(=O)[C@H](Cc1ccccc1)NC(=O)[C@H](CC(C)C)[C@H](CSc1cccs1)C(=O)NO [Batimastat (BB-94)],91.3% and 94.3%,75,79,96.8,89.4,98.5,115,114
CC[C@@H]1C(=O)N(C)c2cnc(Nc3ccc(C(=O)NC4CCN(C)CC4)cc3OC)nc2N1C1CCCC1,1.43% and 2.65%,1.81,6.52,5.37,0.17,0.13,0.53,2.92
CC(C)n1nc(-c2ccc3oc(N)nc3c2)c2c(N)ncnc21,31.8% and 31.3%,29.9,37.9,32.7,13.6,15.8,6.33,12
CC[C@H]1OC(=O)[C@H](C)[C@@H](O[C@H]2C[C@@](C)(OC)[C@@H](O)[C@H](C)O2)[C@H](C)[C@@H](O[C@@H]2O[C@H](C)C[C@H](N(C)C)[C@H]2O)[C@](C)(O)C[C@@H](C)C(=O)[C@H](C)[C@@H](O)[C@]1(C)O [Erythromycin],99.5% and 99.1%,97.1,101,98.2,104,99.6,106,103
O=c1c(-c2ccc(O)cc2)coc2cc(O)cc(O)c12 [Genistein],97.4% and 105%,105,92.6,87.8,79.4,88.7,81.8,87.4
O=c1[nH]cnc2c1ncn2[C@H]1C[C@H](O)[C@@H](CO)O1 [2'-Deoxyinosine],120% and 113%,116,104,107,105,118,103,111
O=C(c1ccc(C(=O)N2CCC(N3CCCC3)CC2)c(Nc2ccccc2)c1)N1CCC(N2CCCC2)CC1,94.7% and 87.5%,84.1,81.1,92.7,89,89.4,93.8,89.4
Cc1ccc(NC(=O)c2ccc(CN3CCN(C)CC3)cc2)cc1Nc1nc(-c2cccnc2)cs1 [Masitinib (AB1010)],6.35% and 18.8%,12.1,72.5,59.7,70.3,67.8,52,52.1
C[C@H](CCC(=O)O)[C@H]1CC[C@H]2[C@@H]3CC[C@@H]4C[C@H](O)CC[C@]4(C)[C@H]3C[C@H](O)[C@]12C [Deoxycholic acid],94.9% and 86.4%,87.3,93.7,103,94.7,95,94.5,93
COc1cccc2c1c(O)c(C(=O)N(C)c1ccc(C(F)(F)F)cc1)c(=O)n2C [Tasquinimod],108% and 106%,99.1,109,116,106,106,101,110
O=c1c(N=Nc2nccs2)c(-c2ccccc2)[nH]n1-c1nc(-c2ccccc2)cs1,88.4% and 89.2%,88.4,94.2,106,92.9,95.9,103,105
Cc1cc(O)cc(O)c1 [Orcinol],110% and 104%,104,100,98.8,113,107,98.7,107

SMILES,cell viability ([1]; SRSF2 genotype: SRSF2 P95H/wt),cell viability ([1]; SRSF2 genotype: SRSF2 wt/wt) [%],cell viability ([2]; SRSF2 genotype: SRSF2 P95H/wt) [%],cell viability ([2]; SRSF2 genotype: SRSF2 wt/wt) [%],cell viability ([3]; SRSF2 genotype: SRSF2 P95H/wt) [%],cell viability ([3]; SRSF2 genotype: SRSF2 wt/wt) [%],cell viability ([4]; SRSF2 genotype: P95H/wt) [%],cell viability ([4]; SRSF2 genotype: wt/wt) [%]
O=C(N/N=C/c1cc(O)c(O)cc1O)c1cc2ccccc2cc1O [Dyngo-4a],78.9% and 81.5%,78,67.3,89.5,64.9,72,85.1,79.3
Cc1nc2ccc(-n3ncc(C(=O)c4cc5ccccc5[nH]4)c3N)cc2[nH]1,73.6% and 86.9%,76.5,90.6,103,41.2,47.5,42.6,43.7
C#CC[C@H](c1nc2cc(Cl)ccc2c(=O)n1Nc1ccccc1)N(CCCN)C(=O)c1cccc(Cl)c1F,0.47% and 0.44%,0.4,0.46,0.55,0.39,0.42,0.41,0.45
CC(=O)OC(C)C(C)C(=O)OCC12C3CC(C)(C)[C@H](O[C@@H]1C[C@]1(C)C3=CCC3C4(C)CCC(O[C@@H]5O[C@H](C(=O)O)[C@@H](O[C@H]6O[C@H](CO)[C@@H](O)[C@H](O)[C@H]6O)[C@H](O)[C@H]5O[C@@H]5OC[C@@H](O)[C@H](O)[C@H]5O)[C@](C)(CO)C4CCC31C)C2O (some centres undefined) [Sodium Aescinate],90.7% and 98.9%,93.9,95.5,96.8,89.4,92.3,88.5,93.2
O=C(O)[C@H]1O[C@@H](Oc2cc3oc(-c4ccccc4)cc(=O)c3c(O)c2O)[C@H](O)[C@@H](O)[C@@H]1O [Baicalin],98.7% and 105%,109,101,97.8,98.7,107,99.9,95.3
Cc1cccc(Nc2cc(Cl)nc(SCC(=O)O)n2)c1C,95.6% and 95.5%,97.2,98.9,99.9,95.9,98.5,90.3,94.4
O=C(Oc1cccc(F)c1OC(=O)c1cccc(O)c1)c1cccc(O)c1,92.4% and 99.5%,94.9,68.8,88.4,78.4,80.3,92.6,82.4
CC1(C)S[C@@H]2[C@H](NC(=O)[C@H](N)c3ccccc3)C(=O)N2[C@H]1C(=O)O [Ampicillin sodium],99% and 108%,102,109,109,102,107,109,95.7
Cc1c(C(=O)N2CCOc3ccc(-c4ccc(N)nc4)cc3C2)ccc(S(C)(=O)=O)c1F,84.6% and 89.8%,84.4,81.4,76.9,71.2,63.6,70,67.8
COC(=O)c1ccc2c(c1)[nH]c1ncnc(NCCCN3CCCCC3)c12,78.5% and 68.9%,73.5,49.9,49,23.7,15.7,24.2,31
O=C(O)c1cn(-c2ccc(F)cc2)c2cc(N3CCNCC3)c(F)cc2c1=O [Sarafloxacin HCl],99.7% and 102%,90.9,97.8,102,103,99.5,102,102
NCCOCCOCCNC(=O)Cc1ccc(Nc2nc(NCc3ccc(F)cc3)nc(NCC3CCCCC3)n2)cc1 [AP-III-a4 (ENOblock)],81.5% and 90.7%,87.5,94.3,97.1,16,14,75.2,79.6
COc1cccc(-n2c(=O)[nH]c3cc(Cl)n(-c4ccc(-c5cccc(OC)c5O)cc4)c3c2=O)c1,91.6% and 97.4%,93,108,117,107,102,95.8,97.3
CC1(C)S[C@@H]2[C@H](NC(=O)[C@H](N)c3ccc(O)cc3)C(=O)N2[C@H]1C(=O)O [Amoxicillin (Amoxycillin)],97.3% and 90.7%,91.7,91.2,98.5,99.7,100,92.4,105
CCCCOc1c(C(=O)c2c(F)cc(C)cc2F)c[nH]c2nncc1-2,104% and 105%,114,72.6,84.8,68.8,87.7,57.1,59.5
C[C@H](C[C@H](O)[C@@H](O)C(C)(C)O)C1=C2C[C@H](O)[C@H]3[C@@]4(C)CCC(=O)C(C)(C)[C@@H]4CC[C@]3(C)[C@@]2(C)CC1 [Alisol A],85.4% and 85.1%,89.8,86.9,79.1,98.4,96.2,84.9,83.5
O=C(Nc1ccc(O)cc1)c1ccccc1O [Osalmid],98.1% and 108%,98.3,93,95.8,107,109,99,87.3
O=c1cc[nH]c(=S)[nH]1 [2-Thiouracil],101% and 103%,100,98.6,109,106,106,107,104
COc1cc(F)c(C(C)C)cc1-c1ccc(C(F)(F)F)cc1CN1C(=O)O[C@H](c2cc(C(F)(F)F)cc(C(F)(F)F)c2)[C@@H]1C [Anacetrapib (MK-0859)],97.5% and 95.6%,92.9,91.2,105,98.7,99,91.8,102
